We go through 40 compounds from PubChem BioAssay AID434955 (Southern Research Specialized Biocontainment Screening …, 2010).

About 880 (0.27%) of roughly 330,000 compounds were called active. Roughly 1% stayed inconclusive and do not appear here. How the calls were made is not given here. Only a sample is shown.

The nature of the assay: beta-lactam sensitization of Mtb H37Rv, H37Rv (AID 434955).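 Further: growth measured after seven days incubation then overnight dye step; 0% = bacteria only wells and 100% = bacteria with antibiotic.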 The note with it: M. tuberculosis H37Rv growth with meropenem, percent inhibition, at 25 µM.
Setting [1] is: measured here: primary screen without meropenem.

For orientation: inhibition means the change of the read-out against control, counted positive when it falls. For `CSc1ccc(CN2C(=O)NC3(CCCCCC3)C2=O)cc1`, the inhibition is 19.2% (inactive) (stronger effect = higher value) and 5.94% under setting [1].
For `CCN(CC)CCNCC(=O)Nc1ccc(Oc2ccccc2)cc1`, in that order: -3.27% (inactive) and 3.64%.
Taken in the same sequence, the figures for `COc1ccc(N2CCN(C(=O)CCNC(=O)c3ccc(Br)cc3)CC2)cc1` were -10.2% (inactive) and -3.75%.
For `O=C(NCc1ccccc1)C(c1ccco1)N(C(=O)c1csnn1)c1ccccc1F` (stereo not given), in that order: -3.66% (inactive) and -4.47%.
In the case of `COc1ccccc1CN1CC(C(=O)NCCc2cn[nH]c2)CCC1=O` (stereo not given), the inhibition by setting is: (stronger effect = higher value) -1.38% (inactive); under setting [1], 3.44%.
Turning to `CC1=NCCN1S(=O)(=O)c1ccc(Br)c(C)c1`, the inhibition was 5.04% (inactive) (stronger effect = higher value) and 10.8% under setting [1].
For `Cn1c(SCC(=O)N2CCOCC2)nnc1-c1ccc(NC(=O)c2ccccc2F)cc1`, in that order: -1.25% (inactive) and -0.23%.
Taken in the same sequence, the figures for `Cc1ccc(S(=O)(=O)N(C)CC(=O)OCC(=O)N2CC(=O)Nc3ccccc32)cc1` were -3.86% (inactive) and -0.77%.
For `Cc1csc(Nc2ccc(Cl)cc2)[n+]1-c1ccc(Cl)cc1`, the inhibition was 5.09% (inactive) (stronger effect = higher value) and -4.07% under setting [1].
For `C=CCC(NCc1ccco1)c1ccc(OC)cc1` (stereo not given), in that order: -0.53% (inactive) and -3.95%.
Taken in the same sequence, the figures for `CCCc1ccc(-c2c(C)sc(NC(=O)c3ccnn3C)c2C#N)cc1` were 15.9% (inactive) and -4.16%.
For `N#Cc1ccc(OCCN2C(=O)NC3(CCSC3)C2=O)cc1` (stereo not given), the inhibition runs as follows: (stronger effect = higher value) -7.2% (inactive); under setting [1], -8.16%.
For `CN(C)CCn1c2c(c(SCC(=O)Nc3ccccc3C(F)(F)F)nc1=O)CCCC2`, in that order: -6.06% (inactive) and -5.4%.
For `O=C(NCCc1ccccc1)C1CCC(Cn2c(=O)c3ccccc3n(Cc3cccnc3)c2=O)CC1` (stereo not given), in that order: 19.4% (inactive) and 2.41%.
For `O=S(=O)(NCC1CC1)c1ccc(F)c(Cl)c1`, in that order: -3.45% (inactive) and 1.07%.
On to `O=C(Nc1ccccc1Cl)/C(Cl)=C(\Cl)S(=O)c1ccccc1` (stereo not given), for which the inhibition (stronger effect = higher value) was 100% (inactive) and the inhibition under setting [1] stood at 100%.
For `O=C(Oc1c(-c2ccco2)oc2ccccc2c1=O)c1cccnc1`, in that order: 92.5% (inactive) and 91.2%.
For `Cc1ccc(OCC(=O)Oc2ccccc2[N+](=O)[O-])cc1`, in that order: -3.48% (inactive) and -11.4%.
On to `O=C1NC2(CCCCC2)N=C1c1ccccc1`, for which the inhibition was -10.1% (inactive) (stronger effect = higher value) and -2.99% under setting [1].
Consider `Cc1cc(NC(=O)c2ccccc2C)no1`, for which the inhibition by setting is: (stronger effect = higher value) -1.93% (inactive); under setting [1], 3.81%.
Taken in the same sequence, the figures for `Cc1n[nH]c(=O)c2c(NC(=O)CSc3cc(Cl)ccc3Cl)oc(C)c12` were -5.41% (inactive) and -1.99%.
For `CC(C)C(=O)Nc1nnc(SCC(=O)N2C(C)CCCC2C)s1` (stereo not given), in that order: 0.21% (inactive) and 10.7%.
For `Cc1ccc2c(c1)-c1c(ssc1=S)C(C)(C)N2C(=O)CN1C(=O)c2ccccc2C1=O`, in that order: -4.41% (inactive) and -1.91%.
Take `CC1Sc2ccc(C(=O)NCc3ccccc3Cl)cc2NC1=O` (stereo not given): the inhibition was 6.05% (inactive) (stronger effect = higher value) and 2.96% under setting [1].
For `COc1cc(C2C(C(=O)OCCC#N)=C(C)NC3=C2S(=O)(=O)c2ccccc23)cc(OC)c1OC` (stereo not given), in that order: 4.16% (inactive) and 1.07%.
Taken in the same sequence, the figures for `COc1ccc(-c2cc(=O)oc3cc(OC(C)C(=O)Nc4ccc(CN5CCOCC5)cc4)ccc23)cc1` (stereo not given) were 98.4% (inactive) and 96.8%.
Taken in the same sequence, the figures for `CC(Sc1nnc2c(n1)C1CCC2(C)C1(C)C)C(=O)Nc1ccccc1` (stereo not given) were -4.99% (inactive) and -6.12%.
For `Nn1c(SCC(=O)Nc2ccc3c(c2)CCC3)nnc1C1CC1`, the inhibition (stronger effect = higher value) was -4.28% (inactive) and the inhibition under setting [1] was -7.87%.
For `C/C=C(\C)C(=O)NCCN1C2=NC[C@H](Cc3ccc(O)cc3)N2C[C@@H]1Cc1ccc(OC)cc1`, in that order: -14.9% (inactive) and -6%.
Taken in the same sequence, the figures for `CSCCC(Nc1ccc(S(=O)(=O)N2CCOCC2)cc1[N+](=O)[O-])C(=O)OCC(=O)N(C(C)C)C(C)C` (stereo not given) were 3.64% (inactive) and 2.01%.
Taken in the same sequence, the figures for `CCCCC(C(=O)NC(C)(C)C)N(Cc1ccccc1)C(=O)c1snc(C(N)=O)c1N` (stereo not given) were -2.34% (inactive) and 4.81%.
In the case of `Fc1ccc2c(c1)C(c1cccnc1)=NNC(c1cccs1)=N2`, the inhibition (stronger effect = higher value) is 31% (inactive) and the inhibition under setting [1] is 4.96%.
Taken in the same sequence, the figures for `Cc1ccc(-c2csc(NC(=O)C3=COCCO3)n2)cc1C` were 92.7% (inactive) and 99.3%.
For `CN(CC(=O)Nc1ccc(S(=O)(=O)N2CCCC2)cc1)Cc1ccc(Cl)c(Cl)c1`, in that order: 1.99% (inactive) and 0.57%.
Taken in the same sequence, the figures for `C=C(C)c1cccc(C(C)(C)NC(=O)N2CCN(c3ncccn3)CC2)c1` were -9.15% (inactive) and -8.65%.
`O=C1C=C(c2ccnc3cc(Cl)ccc23)C[C@@H](c2ccc3c(c2)OCO3)C1`: the inhibition is, setting by setting: (stronger effect = higher value) 52.4% (inactive); under setting [1], 50.9%.
For the compound `CCc1ccc(/C=N/NC(=O)c2ccc(OC3CCCC3)cc2)s1`, the inhibition is 2.88% (inactive) (stronger effect = higher value) and 3.87% under setting [1].
Taken in the same sequence, the figures for `Cc1ccc(-n2cc(CN(C)Cc3nccn3C)c(-c3cccc(C)c3)n2)cc1` were 98.9% (inactive) and 99.4%.
Taken in the same sequence, the figures for `O=C(NC(=S)N1CCN(Cc2ccccc2)CC1)c1ccccc1` were 36.8% (inactive) and -3.71%.
As to `CC(OC(=O)CN1C(=O)C2CCCCC2C1=O)C(=O)Nc1ncc(Cl)cc1Cl` (stereo not given), the inhibition reads like this: (stronger effect = higher value) -4.66% (inactive); under setting [1], 4.44%.
